Data from PubChem BioAssay (NCI).
Compounds without any hit were thinned out: in the full panel of roughly 79,000, 15% have a hit. Active and inactive are the calls of the source. No stated cut-off is given here; in the data, active means growth inhibition above about 70%; inactive means the rest.

assay: NCI Yeast Anticancer Drug Screen. Data for the bub3 strain (AID 167); conditions: S. cerevisiae bub3 mutant strain, at 50.0 µM, stronger effect = higher value
Summary of the method: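 Readout: yeast growth inhibition, expressed relative to vehicle-only wells. The test organism is a mutant strain from a panel with lesions in DNA repair or checkpoint genes.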

Compound	growth inhibition
CCCCN=C1Nc2nc(=NCCCC)nc3c(Br)cc(Br)c(n23)N1	-4.9% (inactive)
CC(C(=O)O)C1Nc2ccccc2NC1=O (stereo not drawn)	-18.7% (inactive)
Cc1cc(C)c2c(ccc3ccccc32)n1	-19.9% (inactive)

assay: NCI Yeast Anticancer Drug Screen. Data for the mlh1 rad18 strain (AID 175); conditions: S. cerevisiae mlh1 rad18 strain growth inhibition; at 50.0 µM; stronger effect = higher value
Summary of the method: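 Steps: expose repair-defective yeast to compound; measure growth; express inhibition against vehicle-treated controls.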

Compound	growth inhibition
N#C/C(=C\c1ccco1)C(N)=O	-10.7% (inactive)
COCCCNC(=O)c1nc2ccccc2c(=O)n1NC(=O)Cc1ccccc1	-7.75% (inactive)
COc1ccc(CCN2CCc3c(C)c(C#N)c4nc5ccccc5n4c32)cc1OC	34.5% (inactive)
COc1cc2c(c(O)c1C)C(=O)CC(c1ccccc1)O2 (stereo not drawn)	11.7% (inactive)
CC(C)=CC(=O)OC1C2C(C)C(=O)OC2C(O)C(C)C2C=CC(=O)C21C (stereo not drawn)	8.2% (inactive)
NC(=O)NNCc1ccccc1	-53.8% (inactive)
O=C1CCC(CC2CCCCC2)CC1	-12.2% (inactive)
CC(C)Nc1ccc(O)cc1	-8% (inactive)
NC(=O)CC(N)C(=O)NC(Cc1ccccc1)C(=O)NC(Cc1ccccc1)NC(=O)C(Cc1c[nH]c2ccccc12)C(=O)O (stereo not drawn)	1.95% (inactive)
CCOC(=O)c1nc2ccc(C(F)(F)F)cc2nc1Nc1ccc(Cl)c(Cl)c1	6.15% (inactive)
Cc1ncc(CSc2ccccc2N)c(CO)c1O	-4.55% (inactive)
CCOC(=O)C(C(=O)OCC)C(C(=O)OCC)C(=O)OCC	-9.05% (inactive)
OCC=C1CCCCCC1	2.95% (inactive)
CSC(=S)c1ccc(NSc2ccccc2[N+](=O)[O-])cc1	33.8% (inactive)
COc1ccc(CCNC(=O)Cc2cc(OCc3ccccc3)c(OC)cc2[N+](=O)[O-])cc1OC	6.9% (inactive)
O=C(O)c1c(Br)c(Br)c(Br)c(Br)c1C(=O)Nc1ccc(Br)cc1	33.2% (inactive)
O=C1OC(C(O)C(O)C(O)CO)C(O)C1O (stereo not drawn)	4.65% (inactive)
CCOC(=O)c1cnc(SC)nc1Nc1cccc(C)c1	-36.1% (inactive)
CCC[CH2][Sn]([CH2]CCC)([O]C(=O)c1nccnc1N)[O]C(=O)c1nccnc1N	88.2% (active)
Cc1ccc(Nc2nnc(Nc3ccc(C)cn3)c3ccccc23)nc1	-7.95% (inactive)

Compound	growth inhibition
O=S(=O)(O)c1cc2c3ccccc3ccc2c2ccccc12	21.8% (inactive)
Cc1ccc2c3nc4ccccc4c-3csc2c1	99.3% (active)
N#C/C(=C/c1cccc2ccccc12)C(N)=O	26.1% (inactive)
CC(O)C1CC1 (stereo not drawn)	-5.7% (inactive)
O=C(C[N+]12CN3CN(CN(C3)C1)C2)c1ccc(-c2ccccc2)cc1	45.6% (inactive)
O=C(CCCl)NNC1=NCCCN1	-0.05% (inactive)
CC(C)=NNS(=O)(=O)c1ccc(C)cc1	-7.55% (inactive)
CCOC(=O)COC(=O)CCc1ccccc1	0.45% (inactive)
C=C(C)[C@@H]1CC=C(CO)CC1	8.4% (inactive)
O=C(Cn1cc(I)c(C(=O)NCC(O)CO)n1)NCC(O)CO (stereo not drawn)	-9.25% (inactive)
Cc1cccc(NC(=O)C(Cl)Cl)n1	-18.1% (inactive)
O=C(NCCCn1ccnc1[N+](=O)[O-])C(=O)NCCCn1ccnc1[N+](=O)[O-]	-23.4% (inactive)
O=C(Cl)c1cc(Cl)cc(Cl)c1Br	25.7% (inactive)
COC(=O)NC(=O)CCC(=O)O	12.8% (inactive)
O=C(O)c1ccccn1	30% (inactive)
NC(=O)c1ccc(NCC2=CC(=O)C=CC2=O)cc1	16.8% (inactive)
CN(C)c1nc2[nH]ncc2c(=O)[nH]1	0.8% (inactive)
CCCCN=C1Nc2nc(=NCCCC)nc3c(Br)cc(Br)c(n23)N1	21.9% (inactive)
CC(C(=O)O)C1Nc2ccccc2NC1=O (stereo not drawn)	0.3% (inactive)
Cc1cc(C)c2c(ccc3ccccc32)n1	-33.5% (inactive)
